Measurements from the supplement of paper PMC6555819.

System: RARa homodimer (NR concentration 270 nM)
Test: PBM binding z-score (relative to random genomic background probes); higher = stronger binding; sequences stand for … in GC…GCGATTGACAGCGTAGAATGAAGG
How it was run: (§1)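 For binding z-scores, the reference was random background probes on custom Agilent 4×180K protein-binding microarrays. These arrays were incubated 1 h with ligand-free nuclear receptor dimers in PBS pH 7.4, 2% milk, 0.02% Triton X-100, 1 mM DTT, 0.2 mg/mL BSA and 0.4 mg/ml salmon testes DNA. Fluorescence was scanned after antibody detection of each partner (one per run) and regression-normalized.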

Row | Sequence | PBM binding z-score
1 | ACTCGGAGTACAAAGGTCAGAGCTACGCCAGTGA | 2.36
2 | GCTCGCAGGACAAGGTCAGAGCTTTGTCCGTAGA | -1.24
3 | ATCGAAAGGTCGAAGGTGAGTATCCCCACCCGAA | 0.365
4 | GTACCAAGGTGAATAGGTCGTTGAGGAGTAGGCG | 0.334
5 | CCTACTGGGCCAAAAAGGTCATTGGTGCCGATAA | 0.489
6 | ACTATTAGTTGAGACGAGGGGAACCGATAGGTTG | 0.237
7 | TCAGACAGGTGAAGGTAACTTAGGTACGCAGTCG | 0.365
8 | GCCAGCAGGCCATTTGGGTCACTCAATGACGGGC | -1.21
9 | GCTATTAGTTGAAAGGGCAACTGAATGATTCTCG | 0.584
10 | TAGCCTAGGTCAAATCGGGCCAGTATACGCTATA | -0.373
11 | CAAACTAGGTCATCGGAAGGTCAAAGTCCGCATG | 1.67
12 | GGAACTAGGGCATTCGAGTTGATAGCATGGCGAT | -0.515
13 | TCTTGAAGATCAACAGGAGGTTAAGAAAGATCGA | 0.0716
14 | ACAGACAGGTGAGTGAAGGTATCTCAGCTGGACG | -0.61
15 | CAAACTAGGTCAAGCTCAAAGTCGGTTTGTGCCA | 0.322
16 | AATACAGGGTCATCGTAGCCCAGAGTACGCACAG | 0.855
17 | CCTGCTAGGTCATGGTAAGCTAATCTACAGTATG | -0.305
18 | GCTAGCAGGCCATTTGGGTCACTCAGTGACGGGC | -0.725
19 | TCAGACAGGTGAAGATAACTCAGGTACGCAGTCG | 0.4
20 | CCAGACAGGTGAGAAGGTAACTTAGCCTCGATTA | 0.973

Row | Sequence | PBM binding z-score
21 | TAGCCTAGGTCATGCGGTCCAGTATAGTGTCGGC | -0.726
22 | ACTAGTTGGTCAGCGGAGGTCACACACAATTCGG | 1.6
23 | TGAATGAGGTTAAAGATCACGGAACGTGGCGTCG | 0.0716
24 | TATACAGGGTCAAAGGCCAGGGTACGAATGTCGA | 1.67
25 | CCTTACGGGACACGAGGTTATAGCACGACGAGCG | 0.721
26 | CTACCAAGGTGAACAAGGTCGTTGAATACTATTC | 0.109
27 | CCGACTGGGACAAGGTTACCATAACGCACAGCCA | 0.13
28 | CCTAGTTGGTCAAGTTCACACACGCTATAGGTAC | 1.56
29 | ATTAGCAGGCCAAGTTTGGGTCACTCAAACAAAG | -0.273
30 | GATACAGGGTCACGGCCAGAGTACGCGTATTGAT | 0.744
31 | GCTAGCAGGCCATTTGGGTCGCTCAATGACGGGC | -1.69
32 | TCTAGCAGGCCAGAGGCTCACTCAAGAGGTACGG | -1.3
33 | ATCGAAAGGTCGAAGCTGAGTATACCCACCCGAA | 0.371
34 | CATTCAGGGTCAGCTAGGCCAGAGTAGGGACGGC | 0.262
35 | TTTGCTAGGTCAGTTGGTCAGCTAACGAGCTGCC | -0.935
36 | ACAGACAGGTGCTGAAGGTAACTCAGGCTATCAT | -0.406
37 | AGAAGGAGGTTAAGATCAGGGAAACAGAATACAT | 1.44
38 | AGAATGAGGTTAAGATCAGGCAAACAGAATACAT | 0.263
39 | CCTACTGGGCCAACGTCATTGATCAGTCAAAGCA | -0.369
40 | GCTAGCAGGCCGTTTGGGTCACTCAATGACGGGC | -1.38

System: RARb:RXRa (NR concentration 270 nM, RXRa partner concentration 90 nM)
Test: as above
How it was run: as §1

Row | Sequence | PBM binding z-score
41 | ACTCGGAGTACAAAGGTCAGAGCTACGCCAGTGA | 4.39
42 | GCTCGCAGGACAAGGTCAGAGCTTTGTCCGTAGA | 3.05
43 | ATCGAAAGGTCGAAGGTGAGTATCCCCACCCGAA | 3.68
44 | GTACCAAGGTGAATAGGTCGTTGAGGAGTAGGCG | 1.99
45 | CCTACTGGGCCAAAAAGGTCATTGGTGCCGATAA | 4.07
46 | ACTATTAGTTGAGACGAGGGGAACCGATAGGTTG | 0.18
47 | TCAGACAGGTGAAGGTAACTTAGGTACGCAGTCG | 1.15
48 | GCCAGCAGGCCATTTGGGTCACTCAATGACGGGC | 1.49
49 | GCTATTAGTTGAAAGGGCAACTGAATGATTCTCG | 2.1
50 | TAGCCTAGGTCAAATCGGGCCAGTATACGCTATA | 3.68
51 | CAAACTAGGTCATCGGAAGGTCAAAGTCCGCATG | 4.97
52 | GGAACTAGGGCATTCGAGTTGATAGCATGGCGAT | 0.965
53 | TCTTGAAGATCAACAGGAGGTTAAGAAAGATCGA | 0.816
54 | ACAGACAGGTGAGTGAAGGTATCTCAGCTGGACG | 0.255
55 | CAAACTAGGTCAAGCTCAAAGTCGGTTTGTGCCA | 4.33
56 | AATACAGGGTCATCGTAGCCCAGAGTACGCACAG | 4.29
57 | CCTGCTAGGTCATGGTAAGCTAATCTACAGTATG | 3.87
58 | GCTAGCAGGCCATTTGGGTCACTCAGTGACGGGC | 1.44
59 | TCAGACAGGTGAAGATAACTCAGGTACGCAGTCG | 1.1
60 | CCAGACAGGTGAGAAGGTAACTTAGCCTCGATTA | 0.689

Row | Sequence | PBM binding z-score
61 | TAGCCTAGGTCATGCGGTCCAGTATAGTGTCGGC | 3.79
62 | ACTAGTTGGTCAGCGGAGGTCACACACAATTCGG | 3.59
63 | TGAATGAGGTTAAAGATCACGGAACGTGGCGTCG | 2.18
64 | TATACAGGGTCAAAGGCCAGGGTACGAATGTCGA | 4.48
65 | CCTTACGGGACACGAGGTTATAGCACGACGAGCG | 1.11
66 | CTACCAAGGTGAACAAGGTCGTTGAATACTATTC | 2.03
67 | CCGACTGGGACAAGGTTACCATAACGCACAGCCA | 0.882
68 | CCTAGTTGGTCAAGTTCACACACGCTATAGGTAC | 2.92
69 | ATTAGCAGGCCAAGTTTGGGTCACTCAAACAAAG | 1.83
70 | GATACAGGGTCACGGCCAGAGTACGCGTATTGAT | 4.89
71 | GCTAGCAGGCCATTTGGGTCGCTCAATGACGGGC | -0.0207
72 | TCTAGCAGGCCAGAGGCTCACTCAAGAGGTACGG | -0.419
73 | ATCGAAAGGTCGAAGCTGAGTATACCCACCCGAA | 3.63
74 | CATTCAGGGTCAGCTAGGCCAGAGTAGGGACGGC | 4.42
75 | TTTGCTAGGTCAGTTGGTCAGCTAACGAGCTGCC | 3.31
76 | ACAGACAGGTGCTGAAGGTAACTCAGGCTATCAT | -0.476
77 | AGAAGGAGGTTAAGATCAGGGAAACAGAATACAT | 1.85
78 | AGAATGAGGTTAAGATCAGGCAAACAGAATACAT | 1.92
79 | CCTACTGGGCCAACGTCATTGATCAGTCAAAGCA | -0.00134
80 | GCTAGCAGGCCGTTTGGGTCACTCAATGACGGGC | 1.14
